Assay [1] deals with Gonadotropin-releasing hormone receptor (Homo sapiens) (UniProt P30968). Briefly: Human gonadotropin-releasing hormone receptor (GnRHR) small molecule agonists, calcium flux assay in GnRHR-HEK293 cells (AID 1920063). Note: nearly all actives have a fitted effect of over 35% in size. The gist of the method: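 Agonist mode: compounds at 15 concentrations, in triplicate, went onto calcium dye-loaded GnRHR-HEK293 cells. Intracellular calcium was then followed as 480/540 nm fluorescence at 1 s intervals over 3 min.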
Background: A change in cytosolic calcium serves as a functional read-out for many receptors and channels.

The nature of assay [2]: G protein-coupled receptor (GPCR) small molecule agonists, calcium flux assay: HEK293 wild type cell line counter screen (AID 1920065). The gist of the method: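 Calcium flux counter screen: compound added in agonist mode at 15 concentrations in triplicate to dye-loaded parental HEK293 cells. Fluorescence (480/540) read kinetically for 3 min; ATP served as positive control.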

Assay [3] can be described thus: p53 small molecule agonists, cell-based qHTS assay with human liver microsomes: qHTS cell viability counter screen (AID 1963579). Note: nearly all actives have a fitted effect of over 45% in size. Note: potency is the fitted concentration of half-maximal effect. A digest of the protocol:
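Seed p53RE-bla cells at 4,000 per well; incubate 5 h at 37 C; add compound, human liver microsomes and NADPH; incubate 16 h at 37 C; add CellTiter-Glo; after 30 min at room temperature, read luminescence.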

Assay [4] is described as follows: p53 small molecule agonists, cell-based qHTS assay with rat liver microsomes: qHTS cell viability counter screen (AID 1963580). Note: nearly all actives have a fitted effect of over 45% in size. Note: potency is the fitted concentration of half-maximal effect. The gist of the method:
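Counter screen for cytotoxicity under metabolic activation: rat liver microsomes and NADPH, 0.5 mg/mL final each, added with compounds to p53RE-bla HCT-116 cells; 16 h at 37 C, then ATP luminescence read.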
Background: In qHTS, concentration-response curves come from the screen itself.

A short description of assay [5]: p53 small molecule agonists, cell-based qHTS assay: qHTS cell viability counter screen (AID 1963581). Note: nearly all actives have a fitted effect of over 45% in size. Note: potency is the fitted concentration of half-maximal effect. The gist of the method:
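Counter screen read by CellTiter-Glo luminescence (ATP content, 30 min at room temperature), run in the same wells as the beta-lactamase reporter read. HCT-116 p53RE-bla cells saw compounds for 16 h at 37 C.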

In assay [6] the target is 5-hydroxytryptamine receptor 2A (Homo sapiens) (UniProt P28223). Nature of the assay: 5-hydroxytryptamine receptor 2A (HTR2A) small molecule antagonists, cell-based qHTS assay (AID 1963586). Note: nearly all actives have a fitted effect of over 45% in size. A digest of the protocol:
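CHO cells stably expressing human HTR2A were plated for 18 h at 37 C, then loaded with calcium dye for 1 h. Compounds were preincubated 5 min at room temperature before DOI (4 nM solution) was added. Kinetic fluorescence was read for 3 min.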

Assay [7] has the same target. Briefly: 5-hydroxytryptamine receptor 2A (HTR2A) small molecule agonists, cell-based qHTS assay (AID 1963587). Note: nearly all actives have a fitted effect of over 30% in size. A digest of the protocol:
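HTR2A-CHO cells, plated 18 h at 37 C/5% CO2, dye-loaded 1 h at 37 C; compounds in DMSO added by pin tool (agonist mode). Intracellular calcium flux read as kinetic fluorescence on FDSS over 2 min at 1 s intervals.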

For assay [8], the target named is Muscarinic acetylcholine receptor M1 (Homo sapiens) (UniProt P11229). Briefly: Cholinergic receptor muscarinic 1 (CHRM1) small molecule antagonists, cell-based qHTS assay (AID 1963588). Note: nearly all actives have a fitted effect of over 40% in size. The gist of the method:
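Compounds were tested at 15 concentrations in three independent runs. Dye-loaded CHRM1-CHO cells were exposed 5 min at room temperature before stimulation by acetylcholine added at 50nM. Intracellular calcium was read kinetically on FDSS for 3 min.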

Assay [9] has the same target. Nature of the assay: Cholinergic receptor muscarinic 1 (CHRM1) small molecule agonists, cell-based qHTS assay (AID 1963589). Note: nearly all actives have a fitted effect of over 35% in size. The gist of the method:
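Agonist-mode calcium-flux screen: compounds at 15 concentrations, three independent runs, were pin-transferred onto dye-loaded human CHRM1-CHO cells. Fluorescence was then recorded kinetically every second over minutes.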

A short description of assay [10]: cAMP Responsive Elements (CRE) small molecule agonists, cell-based qHTS assay (AID 1963590). A digest of the protocol: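 Agonist mode: compound added to CRE-bla HEK 293T cells (2,000/well, 18 h after plating) for 3 h at 37 C/5% CO2. Reporter activity detected via FRET beta-lactamase substrate, 2 h room-temperature loading.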
A short description of assay [11]: cAMP Responsive Elements (CRE) small molecule antagonists, cell-based qHTS assay (AID 1963591; active = well fitted inhibition curve with a large enough effect in the signal ratio in the repeat runs, not every such curve was filed as active; the % refers to the signal ratio). The gist of the method:
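Antagonist mode: compounds are added alongside the adenylyl cyclase activator NKH477 (0.25 uM final) to CRE-bla HEK293T cells for 3 h. LiveBLAzer FRET substrate, 2 h at room temperature, reports bla expression.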

Assay [12] deals with Beta-2 adrenergic receptor (Homo sapiens) (UniProt P07550). Briefly: Adrenergic beta2 receptor (ADRB2) small molecule antagonists, cell-based qHTS assay (AID 1963592). Note: series mostly up to about 92 µM; nearly all actives have a fitted effect of over 50% in size. The gist of the method: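 Assay format: CHO-ADRB2 cells, 18-20hr seeding at 37C/5% CO2, then compound plus 1nM isoproterenol agonist mix for 0.5hr RT. Homogeneous time-resolved fluorescence cAMP detection after 1hr, expressed as 665/615 nm ratio.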

Assay [13] shares this target. Nature of the assay: Adrenergic beta2 receptor (ADRB2) small molecule agonists, cell-based qHTS assay (AID 1963593).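 Note: CHO cells stably overexpressing human ADRB2.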 A digest of the protocol: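 CHO cells stably over-expressing ADRB2 were plated overnight at 37C, then dosed with compounds plus a stimulation mix containing 100uM IBMX and 25uM Ro-20-1724 for 0.5hr at room temperature. cAMP was measured by HTRF competition, 1hr.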

The target of assay [14] is D(2) dopamine receptor (Homo sapiens) (UniProt P14416). Nature of the assay: Dopamine D2 receptor (DRD2) small molecule agonists, cell-based qHTS assay (AID 1963594). Note: nearly all actives have a fitted effect of over 35% in size. A digest of the protocol: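 HEK293 cells stably expressing DRD2 were cultured 24 h at 37 C, then given Ro20-1724 (0.1 mM final) and compounds for 10 min at room temperature. NKH477 (200nM) was then added for 30 min. cAMP was read by HTRF.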

Assay [15] shares this target. Nature of the assay: Dopamine D2 receptor (DRD2) small molecule antagonists, cell-based qHTS assay (AID 1963595; active = well fitted inhibition curve with a large enough effect in the signal ratio in the repeat runs, with a control signal flat; the % refers to the signal ratio). The gist of the method:
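Readout: HTRF cAMP, cAMP-d2 competing with cellular cAMP for anti-cAMP cryptate, read after 1 h. Cells: DRD2-HEK293. Conditions: 0.1 mM Ro20-1724, 12 nM quinpirole, 200 nM NKH477, 30 min RT.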

Assay [16] in a line: p53 small molecule agonists, cell-based qHTS assay with human liver microsomes (AID 1963577). Note: potency is the fitted concentration of half-maximal effect. The gist of the method: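 Cells carrying a p53-responsive bla reporter were rested 5 h (37 C, 5% CO2) before compound transfer. Human liver microsomes plus NADPH, 0.5 mg/mL final apiece, supplied metabolism during the 16 h 37 C exposure.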
For assay [17], the target named is KiSS-1 receptor (Homo sapiens) (UniProt Q969F8). Briefly: Human kisspeptin (KISS1R) small molecule agonists, calcium flux assay in KISS1R-HEK293 cells (AID 1920064; active = well fitted activation curve with a large enough effect in the repeat runs). A digest of the protocol: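 Agonist mode: intracellular calcium rise tracked at 1 s intervals over 3 min (480/540 nm) immediately after compound addition to dye-loaded KISS1R-HEK293 stable cells. Each compound tested at 15 concentrations in triplicate.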

The nature of assay [18]: p53 small molecule agonists, cell-based qHTS assay with rat liver microsomes (AID 1963578). A digest of the protocol:
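Fluorescence from a beta-lactamase reporter under a p53 response element was measured after cells had been incubated 16 h at 37 C with test compound and rat liver microsomes plus NADPH (0.5 mg/mL final each).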

The nature of assay [19]: p53 small molecule agonists, cell-based qHTS assay (AID 1963582; active = well fitted activation curve with a large enough effect in the signal ratio in the repeat runs, not every such curve was filed as active; the % refers to the signal ratio). A digest of the protocol: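 Read-out is beta-lactamase FRET fluorescence after 2 h at room temperature with LiveBLAzer B/G substrate. p53 response element-bla cells were treated 16 h at 37 C with compounds in DMSO, added 5 h after seeding.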
Assay [20] in a line: Nuclear factor erythroid 2-related factor 2/antioxidant responsive element (Nrf2/ARE) small molecule agonists: luciferase reporter gene qHTS assay in human keratinocytes (AID 1919969). Note: nearly all actives have a fitted effect of over 35% in size. In general terms: A reporter such as luciferase makes a cellular process visible.

Several values for one entry are separate records, joined by “and”; a condition that tells them apart may be missing. Equal entries are not always repeated. Records with an inconclusive call do not appear. More than one record can exist for a structure, and the calls need not agree. Activity calls are given as the source filed them. Unless noted, calls come from the whole dose curve.
% is set by controls: 0 for no effect and ±100 for the full control effect.

Chain of Beta-2 adrenergic receptor (Homo sapiens) (P07550 whole entry, looked up): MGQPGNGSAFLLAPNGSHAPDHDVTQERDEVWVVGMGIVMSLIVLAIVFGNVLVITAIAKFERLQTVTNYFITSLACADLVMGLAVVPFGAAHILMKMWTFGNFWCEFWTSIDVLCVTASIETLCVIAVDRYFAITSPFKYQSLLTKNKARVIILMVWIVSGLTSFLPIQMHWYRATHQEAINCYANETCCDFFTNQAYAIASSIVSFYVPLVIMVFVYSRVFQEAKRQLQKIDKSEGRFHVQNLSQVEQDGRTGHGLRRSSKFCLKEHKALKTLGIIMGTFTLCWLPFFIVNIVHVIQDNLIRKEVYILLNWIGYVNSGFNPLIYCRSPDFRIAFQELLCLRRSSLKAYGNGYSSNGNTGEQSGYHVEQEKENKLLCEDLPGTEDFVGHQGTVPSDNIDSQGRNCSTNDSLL
Chain of 5-hydroxytryptamine receptor 2A (Homo sapiens) (P28223 whole entry, looked up): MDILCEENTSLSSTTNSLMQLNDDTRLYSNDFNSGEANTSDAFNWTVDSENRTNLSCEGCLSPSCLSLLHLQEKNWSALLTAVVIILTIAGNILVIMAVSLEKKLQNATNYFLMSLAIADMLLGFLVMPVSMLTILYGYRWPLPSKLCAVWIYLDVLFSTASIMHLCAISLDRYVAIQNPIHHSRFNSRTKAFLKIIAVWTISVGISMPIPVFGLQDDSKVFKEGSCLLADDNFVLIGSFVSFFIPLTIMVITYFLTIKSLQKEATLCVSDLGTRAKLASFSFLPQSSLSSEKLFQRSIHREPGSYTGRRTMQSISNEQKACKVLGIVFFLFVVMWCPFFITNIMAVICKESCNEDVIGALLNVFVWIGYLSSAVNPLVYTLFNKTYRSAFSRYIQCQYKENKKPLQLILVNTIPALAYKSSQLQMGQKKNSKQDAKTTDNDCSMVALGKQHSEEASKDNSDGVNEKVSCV
Chain of KiSS-1 receptor (Homo sapiens) (Q969F8 whole entry, looked up): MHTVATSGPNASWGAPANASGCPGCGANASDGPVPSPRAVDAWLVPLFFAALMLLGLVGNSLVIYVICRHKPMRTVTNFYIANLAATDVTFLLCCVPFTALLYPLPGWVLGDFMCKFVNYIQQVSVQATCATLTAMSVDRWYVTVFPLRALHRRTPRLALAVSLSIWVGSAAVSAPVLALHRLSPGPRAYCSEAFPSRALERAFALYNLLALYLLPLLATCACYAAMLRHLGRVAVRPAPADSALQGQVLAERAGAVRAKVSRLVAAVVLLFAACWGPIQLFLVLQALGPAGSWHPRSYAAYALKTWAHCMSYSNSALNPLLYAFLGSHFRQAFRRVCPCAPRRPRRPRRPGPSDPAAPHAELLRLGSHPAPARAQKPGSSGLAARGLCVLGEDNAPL
Chain of D(2) dopamine receptor (Homo sapiens) (P14416 whole entry, looked up): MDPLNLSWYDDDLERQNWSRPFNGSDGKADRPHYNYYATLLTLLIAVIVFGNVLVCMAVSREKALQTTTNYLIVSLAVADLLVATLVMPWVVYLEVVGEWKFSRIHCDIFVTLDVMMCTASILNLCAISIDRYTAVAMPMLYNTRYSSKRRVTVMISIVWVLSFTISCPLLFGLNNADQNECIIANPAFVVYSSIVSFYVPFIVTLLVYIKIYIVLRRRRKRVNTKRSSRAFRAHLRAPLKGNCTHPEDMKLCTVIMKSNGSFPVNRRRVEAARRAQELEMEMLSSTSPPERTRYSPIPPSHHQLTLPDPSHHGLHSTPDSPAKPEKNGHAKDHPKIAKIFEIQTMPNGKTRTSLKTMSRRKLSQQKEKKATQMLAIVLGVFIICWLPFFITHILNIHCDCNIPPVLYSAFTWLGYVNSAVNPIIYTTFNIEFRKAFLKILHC
Chain of Muscarinic acetylcholine receptor M1 (Homo sapiens) (P11229 whole entry, looked up): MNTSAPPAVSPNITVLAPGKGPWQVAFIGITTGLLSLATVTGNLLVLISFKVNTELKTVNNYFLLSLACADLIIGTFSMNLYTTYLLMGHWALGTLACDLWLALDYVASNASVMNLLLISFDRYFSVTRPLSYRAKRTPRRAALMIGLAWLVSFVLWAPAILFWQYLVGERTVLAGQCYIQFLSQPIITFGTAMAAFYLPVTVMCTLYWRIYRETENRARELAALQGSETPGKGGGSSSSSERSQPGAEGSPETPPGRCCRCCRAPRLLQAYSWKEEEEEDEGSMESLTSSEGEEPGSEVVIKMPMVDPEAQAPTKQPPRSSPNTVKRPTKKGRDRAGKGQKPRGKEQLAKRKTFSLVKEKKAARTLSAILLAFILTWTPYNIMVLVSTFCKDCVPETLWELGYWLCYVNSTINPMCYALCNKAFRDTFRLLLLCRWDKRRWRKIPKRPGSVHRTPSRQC
Chain of Gonadotropin-releasing hormone receptor (Homo sapiens) (P30968 whole entry, looked up): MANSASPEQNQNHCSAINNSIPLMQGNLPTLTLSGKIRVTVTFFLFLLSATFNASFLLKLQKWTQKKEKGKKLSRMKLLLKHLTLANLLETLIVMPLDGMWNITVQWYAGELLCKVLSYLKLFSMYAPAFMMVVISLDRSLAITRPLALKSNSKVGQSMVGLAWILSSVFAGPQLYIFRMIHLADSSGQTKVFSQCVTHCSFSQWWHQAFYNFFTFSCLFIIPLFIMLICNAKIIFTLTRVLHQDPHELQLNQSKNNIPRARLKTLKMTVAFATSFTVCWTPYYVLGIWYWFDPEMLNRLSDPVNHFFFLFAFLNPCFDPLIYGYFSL

Take `CC(=O)O`: the Potency entry in assay [1], in [2], in assay [3], in assay [4], in assay [5] and in assay [6] was “inactive” throughout. The Potency entry in assay [7], in [8], in assay [9], in assay [10], in assay [11] and in assay [12] was “inactive” each time. Besides, the Potency entry in assay [14] and in assay [15] was “inactive” in each case. Moreover, the activation in assay [13] is -4.33% [at 8.39 µM] (inactive).
Turning to `CCN(CC)C(=O)/C(Cl)=C(\C)OP(=O)(OC)OC`, the Potency result in assay [1], in assay [2], in assay [3], in [4], in assay [5] and in [6] was “inactive” throughout. Also, the Potency entry in assay [7], in assay [8], in assay [9], in assay [10], in [11] and in assay [12] was “inactive” each time. In addition, the Potency result in assay [13] and in [15] was “inactive” each time. The Potency in assay [16] is 1.86 µM (active) and 9.13 µM (active).
With `Cc1cc(Cl)ccc1OC(C)C(=O)O` (stereo not drawn), the Potency result in [1], in [17], in assay [16], in [18], in assay [3] and in assay [4] was “inactive” in each case. Further, the Potency result in assay [5], in assay [19], in assay [7], in assay [8], in assay [10] and in [11] was “inactive” throughout. For the same compound, the Potency result in [12], in assay [13], in assay [14] and in assay [15] was “inactive” in each case.
For `CCCCC(CC)COC(=O)Cl` (stereo not drawn), the Potency result in [1], in assay [17], in [3], in [4], in assay [5] and in assay [6] was “inactive” each time. Moreover, the Potency entry in assay [7], in [8], in [9], in assay [10], in assay [11] and in [12] was “inactive” each time. Further, the Potency result in assay [14] and in [15] was “inactive” throughout.
`COc1ccc(C(O)(c2cncnc2)C2CC2)cc1` (stereo not drawn): the Potency entry in [17], in assay [2], in assay [16], in [18], in assay [3] and in assay [5] was “inactive” in each case. The Potency result in assay [19], in assay [6], in [7], in [8], in [9] and in [10] was “inactive” throughout. Also, the Potency result in assay [11], in assay [12], in assay [13], in assay [14] and in assay [15] was “inactive” throughout.
`Cc1ccc2c(c1N)C(=O)c1ccccc1C2=O`: the Potency result in assay [1], in assay [17], in assay [16], in assay [18], in [3] and in assay [4] was “inactive” throughout. Moreover, the Potency result in assay [5], in assay [19], in [6], in assay [7], in [8] and in assay [9] was “inactive” each time. Moreover, the Potency result in [11], in assay [12], in assay [13], in assay [14] and in [15] was “inactive” throughout.
On to `OCc1ccco1`, for which the Potency result in assay [20], in [1], in assay [17], in [2], in assay [16] and in assay [18] was “inactive” throughout. Also, the Potency entry in assay [3], in assay [4], in assay [5], in assay [19], in assay [6] and in assay [7] was “inactive” throughout. Besides, the Potency result in assay [8], in assay [9], in assay [10], in assay [11], in assay [12] and in assay [13] was “inactive” in each case. Also, the Potency entry in [14] and in assay [15] was “inactive” each time.
On to `C[C@@H]1O[C@@H](O[C@H]2C[C@@H](O)[C@]3(CO)[C@H]4[C@H](O)C[C@]5(C)[C@@H](C6=CC(=O)OC6)CC[C@]5(O)[C@@H]4CC[C@]3(O)C2)[C@H](O)[C@H](O)[C@H]1O`, for which the Potency result in [1], in assay [2], in assay [12], in [13], in [14] and in [15] was “inactive” throughout. In addition, the Potency in assay [3] was 68.8 nM (active) and inactive; in assay [4], 112 nM (active); in assay [5], 126 nM (active).

Source of the values: PubChem BioAssay (Tox21).
